Paper PMC4336329 (PLoS ONE, 2015)
Screen size: about 310,000 compounds; about 14,000 (4.5%) showed an effect of 50% or more. The effect is printed as a negative number. The full list was thinned out, with strong results kept by preference.

Target: human ether-à-go-go-related gene (hERG) potassium channel (human, UniProt Q12809)
Experiment: primary screen, population patch clamp on CHO cells stably expressing hERG; higher = less effect of the substance
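Also: peak tail current of the secondary pulse compared with the same well before compound.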

human ether-à-go-go-related gene (hERG) potassium channel, sequence (Q12809 whole entry, looked up): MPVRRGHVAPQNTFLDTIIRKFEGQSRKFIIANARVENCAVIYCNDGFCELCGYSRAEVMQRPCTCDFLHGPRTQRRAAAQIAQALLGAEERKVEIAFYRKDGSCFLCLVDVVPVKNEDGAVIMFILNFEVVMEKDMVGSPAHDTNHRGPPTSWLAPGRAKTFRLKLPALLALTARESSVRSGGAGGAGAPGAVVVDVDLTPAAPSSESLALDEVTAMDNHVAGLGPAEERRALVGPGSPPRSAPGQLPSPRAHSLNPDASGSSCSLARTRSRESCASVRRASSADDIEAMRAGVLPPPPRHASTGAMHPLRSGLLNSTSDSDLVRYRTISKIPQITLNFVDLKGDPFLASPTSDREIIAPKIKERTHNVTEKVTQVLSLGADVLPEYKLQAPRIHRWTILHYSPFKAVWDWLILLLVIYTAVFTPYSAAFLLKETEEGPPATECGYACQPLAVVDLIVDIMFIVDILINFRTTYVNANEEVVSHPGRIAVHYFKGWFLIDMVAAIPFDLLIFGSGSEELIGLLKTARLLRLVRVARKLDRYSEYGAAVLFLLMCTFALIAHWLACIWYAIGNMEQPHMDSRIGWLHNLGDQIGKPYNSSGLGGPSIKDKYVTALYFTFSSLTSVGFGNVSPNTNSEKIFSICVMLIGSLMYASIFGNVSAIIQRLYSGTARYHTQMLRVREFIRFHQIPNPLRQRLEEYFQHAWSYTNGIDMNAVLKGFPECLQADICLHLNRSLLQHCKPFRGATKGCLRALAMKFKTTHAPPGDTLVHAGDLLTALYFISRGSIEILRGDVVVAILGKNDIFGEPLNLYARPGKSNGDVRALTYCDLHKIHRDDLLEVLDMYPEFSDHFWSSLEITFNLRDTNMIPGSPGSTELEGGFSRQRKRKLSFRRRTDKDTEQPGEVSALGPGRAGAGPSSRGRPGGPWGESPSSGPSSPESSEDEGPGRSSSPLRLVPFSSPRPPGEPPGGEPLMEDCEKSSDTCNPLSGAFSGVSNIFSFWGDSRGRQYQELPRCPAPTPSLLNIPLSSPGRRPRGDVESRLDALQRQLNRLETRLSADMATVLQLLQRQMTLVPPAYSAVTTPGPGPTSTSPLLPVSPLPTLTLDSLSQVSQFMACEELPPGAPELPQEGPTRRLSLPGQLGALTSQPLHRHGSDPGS

SMILES	hERG current change (%, negative = inhibition) at 10uM
O=C1N/C(=N\N=C\c2cccs2)SC1Cc1ccc(Cl)cc1 (centres unmarked)	-8.96%
COc1cc(OC)cc(C(=O)N2CCC(C(=O)Nc3ccc4c(c3)OCCO4)CC2)c1	2.48%
COc1ccc2sc(N(CCCN(C)C)C(=O)c3ccc(S(=O)(=O)N4CCc5ccccc5C4)cc3)nc2c1.Cl	-6.59%
CC(C)Oc1cccc(C(=O)C2CCCN(S(=O)(=O)C(C)C)C2)c1 (centres unmarked)	-21.7%
COc1ccc(-c2nc(-c3ccncc3)no2)cc1	10.5%
CCOc1ccc(Cn2c3ccc(OC)cc3c3nc4ccccc4nc32)cc1	15.4%
S=c1[nH]c2ccccc2n1CCOc1ccccc1	8.28%
N#CC1=C(N)Oc2n[nH]c(-c3ccccc3)c2C12C(=O)Nc1ccccc12 (centres unmarked)	17.4%
O=C(O)c1cc(-c2ccc3c(c2)OCO3)nc2ccc(Br)cc12	9.07%
CC(C)(C)CN1CCNC(=O)C1CC(=O)NCCN1CCCc2ccccc21 (centres unmarked)	0.68%
COc1ccc(OCC(=O)Nc2cccc(S(=O)(=O)N(C)c3ccccc3)c2)c([N+](=O)[O-])c1	-6.21%
COc1ccc(C(=O)CCN2CCCCCC2)cc1.Cl	-20%
COC(=O)c1cccc(S(=O)(=O)N2CCC(n3nnc4cc(F)ccc43)CC2)c1	-34.3%
N#CCSc1nnc(-c2ccccc2O)n1Cc1ccccc1	5.13%
CCC(=O)c1ccc(OCC(=O)N(Cc2nnc(-c3ccccc3Cl)o2)C2CC2)cc1	-67.2%
COc1ccc(C(=O)Nc2ccnn2C2CCN(C(=O)c3cccnc3)CC2)cc1	12.3%
Cc1ccc(Nc2nnc(-c3ccncc3)s2)c(Br)c1	-59.3%
CC(C)=C(NC(=O)c1ccccc1Br)C(=O)NCCc1nc2ccccc2[nH]1	3.68%
CN(C)c1ccc(C2(O)C(=O)c3ccccc3C2=O)cc1	23.4%
CC[N+](C)(C)CC/C=C1/c2ccccc2Sc2ccc(Cl)cc21.[Br-]	-25.3%
O=C(CSCc1ccc([N+](=O)[O-])cc1)NC1CCCCCC1	-50.8%
C[C@H](NC(=O)c1ccco1)C(=O)NC1CCCCCC1	-0.515%
Cc1ccc(S(=O)(=O)N2[C@@H](c3ccc(Cl)cc3)C(C(=O)O)=CC[C@H]2c2ccc(Cl)c(Cl)c2)cc1	11.1%
O=C(CN1CCN(Cc2ccccc2F)CC1)Nc1ccccc1Cl	-27.6%

SMILES	hERG current change (%, negative = inhibition) at 10uM
O=C(c1ccco1)N1CCCC(c2nc3c(nnn3Cc3ccccc3)c(=O)[nH]2)C1 (centres unmarked)	-8.47%
Cc1ccc(NCC(=O)N=Nc2c(O)[nH]c3ccc([N+](=O)[O-])cc23)cc1	-5.06%
CCOC(=O)c1c(NC(=O)Cc2ccccc2)sc2c1CCN(CC)C2.Cl	-65.3%
Cc1ccc(CN2CCC(c3nc4ccc(Cl)cc4[nH]3)CC2)cc1	-83%
Cc1cccn2c(=O)c3cc(C(=O)NCc4ccco4)c(=N)n(C4CCCCC4)c3nc12	-77.4%
O=C(CN1CCOCC1)Nc1ccc2c(c1)OCCO2.O=C(O)C(=O)O	15%
CCc1ccc(NS(=O)(=O)c2ccc3[nH]cc(C(=O)NCC4CCCO4)c(=O)c3c2)cc1 (centres unmarked)	15.4%
Cn1c(CS(=O)Cc2c(Cl)cccc2Cl)nnc1SCc1c(Cl)cccc1Cl (centres unmarked)	-45.1%
COc1ccc2nc(C)cc(N3CCC(C(N)=O)CC3)c2c1	-33.7%
COCCN(CCOC)C(=O)c1ccc(CSc2nc3ccccc3s2)cc1	-21.8%
CN=c1sc2ccccc2n1CC(O)COCc1ccco1 (centres unmarked)	-65.4%
CCc1ccc(OCC(O)CN2CCN(c3ccc(OC)cc3)CC2)cc1.Cl (centres unmarked)	-49.3%
CC(c1ccco1)N(C(=O)c1ccc(S(=O)(=O)N2CCCCC2)cc1)c1ccccn1 (centres unmarked)	-4.75%
CCc1cc(=O)oc2cc(OCC(=O)NCCCN3CCOCC3)c(Cl)cc12	4.59%
COc1ccc(C(=O)OCn2nnc3ccccc3c2=O)cc1OC	8.71%
CCN(CC(=O)Nc1ccc(NC(C)=O)cc1)C(=O)C1CCCC1	-13.9%
O=C(NCCN1CCN(C(=O)c2cccc(Br)c2)CC1)C(=O)Nc1ccc(Br)cc1	-42.1%
CCN(CCCNC(=O)c1nn(C)c2c1CS(=O)(=O)c1ccccc1-2)Cc1ccccc1	-60.3%
CCCn1c(=N)c(C(=O)NCC2CCCO2)cc2c(=O)n3cccc(C)c3nc21 (centres unmarked)	-76.3%
COCC(=O)N1CCc2ccc(NC(=O)c3ccc(C(F)(F)F)cc3)cc2C1	-38.3%
Cc1cc(C)nc(N2CCC(C(=O)NNC(=O)Cc3ccccc3)CC2)n1	8.85%
CN1CCN(c2ccccc2NC(=O)C(Cc2ccccc2)n2cccc2)CC1 (centres unmarked)	-65.6%
O=C(O)C(=O)O.O=C(c1ccc([N+](=O)[O-])cc1)N1CCN(Cc2ccccc2[N+](=O)[O-])CC1	-75%
CCOC(=O)c1ccc(Cl)c(NC(=O)c2ccc(-c3ccccc3)cc2)c1	1.02%

SMILES	hERG current change (%, negative = inhibition) at 10uM
CCOC(=O)c1c(C)[nH]c(C)c1S(=O)(=O)NCCc1sccc1C	-0.705%
N#CC1(c2ccccc2)CCCN1C(=O)c1ccc(Br)cc1 (centres unmarked)	-8.79%
CN(Cc1ccccc1)C(=O)c1[nH]cnc1C(=O)NCC(=O)OC(C)(C)C	10.4%
COCCN=C1N[C@@H](c2cccc(C(F)(F)F)c2)C(C(=O)OC)=C(C)N1Cc1ccccc1	-11.9%
COC(=O)c1cc(Cl)nc2ccccc12	-7.89%
CCN1CC(CN(C)Cc2cn(-c3ccc(C)cc3)nc2-c2ccc(F)cc2)CC1=O (centres unmarked)	-35.1%
CCN(CC)CCN(Cc1cc2cc3c(cc2[nH]c1=O)OCO3)C(=S)NCc1ccco1	-55.8%
CC(C)(C)NC(=O)Cn1c(SCC(=O)NCc2cccs2)nc2ccccc21	6.18%
NC(=O)c1ccccc1OCC(=O)N1CCc2ccccc2C1	8.34%
O=C(CCn1cccc1)Nc1ccc(OC(F)(F)F)cc1	2.32%
C[C@H](N)C(=O)N1CCC(C(=O)N[C@@H](Cc2ccccc2)C(=O)Nc2ccc(F)cc2)CC1	-5.88%
O=C(C1=C[C@@H](c2ccc(C(F)(F)F)cc2)C[C@@H](OCCCCO)O1)N1CCCCCCC1	-51.3%
Cc1nc(Nc2ccccc2)sc1-c1ccccc1	1.73%
O=C(COC(=O)CCc1c[nH]c2ccccc12)NCc1ccc2c(c1)OCO2	13.2%
O=C(Nc1ccc2c(c1)OCO2)c1cnn2c(C(F)(F)F)cc(-c3ccco3)nc12	2.24%
COc1ccccc1C1CC(c2ccc(Cl)cc2Cl)Nc2nc(N)nn21 (centres unmarked)	-44.7%
NNC(=O)CN1C(c2ccc(Cl)cc2)=Nc2ccc(Br)cc2C1c1ccccc1 (centres unmarked)	-53.3%
O=C(Nc1ccc2c(c1)OCCO2)C1CCN(C(=O)c2ccc(F)cc2)CC1	3.73%
Cc1c(C)c2ccc(OCC(=O)N3CCN(C(=O)C4COc5ccccc5O4)CC3)cc2oc1=O (centres unmarked)	-60.9%
COc1ccc(-c2cc(C(F)(F)F)c3c(N)c(C(=O)NCCSC)sc3n2)cc1	-10.7%
CC1SC2(CN3CCC2CC3)NC1=O (centres unmarked)	18%
Cc1cccc(Cn2c(N3CCN(C)CC3)nc3c2c(=O)n(C)c(=O)n3C)c1	-49%
O=C(c1ccco1)N1CCN(C(c2ccc(Cl)cc2)c2nnnn2Cc2ccccc2)CC1 (centres unmarked)	-68.2%
CCn1c2ccc(F)cc2c2nnc(SCCN3CCOCC3)nc21	-41.2%

SMILES	hERG current change (%, negative = inhibition) at 10uM
COc1ccc(C2NC(=O)CCC2[N+](=O)[O-])c(OC)c1OC (centres unmarked)	12.2%
Cc1cccn2c(=O)nc(SCC(=O)N3CCC(C)CC3)nc12	-39.5%
COc1ccc(OC)c(-c2csc(NC(=O)Cc3ccccc3OC)n2)c1	-0.305%
CCOC(=O)CSc1nnc(Cc2ccccc2)n1CC1CCCO1 (centres unmarked)	5%
Cc1ccc(S(=O)(=O)N2CCC(C(=O)NCCCN3CCCC3=O)CC2)cc1C	7.98%
COc1cccc(NC(=O)CN(C)C(=O)CCCNC(=O)c2ccc(Cl)cc2)c1	-46.5%
CCCn1nc(C(=O)OCC(=O)Nc2cccc(OC)c2)c2ccccc2c1=O	3.96%
CCCc1nn(C)c2c1C(c1ccncc1)C(C#N)=C(N)O2 (centres unmarked)	15.4%
O=C(CN1CCC(n2nnc3cc(C(F)(F)F)ccc32)CC1)NNC(=O)c1ccco1	-24.6%
Cc1cc(C)n2nc(CC(=O)NC3CCCCCC3)nc2n1	5.03%
COc1ccc(C2c3ccc(O)cc3Oc3ncn(CCN4CCOCC4)c(=N)c32)cc1 (centres unmarked)	-28.1%
COc1ccc(-c2cccc(C(=O)Nc3ccc(C)cc3)c2)cc1	16.9%
COc1ccc(N=C2CCCN2CC(N)=O)cc1.Cl	-0.486%
CC(=O)c1cccc(CN2CCN(CC(C)C)C(CCO)C2)c1 (centres unmarked)	5.29%
Cc1cccc(OCCCN2CCCCCC2)c1	-28.2%
COc1cccc(C=Nc2ccc(N3CCOCC3)cc2)c1O	17.9%
O=C(OCCC1Oc2cccnc2NC1=O)c1ccc(F)cc1 (centres unmarked)	12.6%
Cl.OC(COCCC12CC3CC(CC(C3)C1)C2)CN1CCCCC1 (centres unmarked)	-40.1%
O=C(NC1CCCCC1)C(c1ccccc1F)N(Cc1ccco1)C(=O)c1ccccn1 (centres unmarked)	-4.03%
CC1CCC(C(C)C)C(OC(=O)COC(=O)c2ccccc2N)C1 (centres unmarked)	9.64%
Cl.OC(COc1ccc(Br)cc1)CN1CCC(Cc2ccccc2)CC1 (centres unmarked)	-85.9%
Cc1nn(Cc2ccc(Cl)c(Cl)c2)c(C)c1NC(=O)c1cc(-c2ccc3c(c2)OCO3)on1	6.42%
COc1ccc(C2c3c(ncn(CCN4CCOCC4)c3=N)Oc3ccc4ccccc4c32)cc1OC (centres unmarked)	-16.6%
